# Laboratory results as given in ChEMBL document CHEMBL3988442, “University of Dundee, Small-Polar-MMV Screening Library” (2021).
# For some of these results: Entries with a potency or affinity are not part of this list.
# Legend:
# Parameters in all cases: scale not given: direction of the effect not stated beside the values
# [1] = target: Protein translocase subunit SecA (Escherichia coli (strain K12)) (UniProt P10408); assay: Assay to Identify E. coli SecA ATPase Inhibitors; assay type: functional; settings: 30 µM
# Sequence of Protein translocase subunit SecA (Escherichia coli (strain K12)) (P10408 whole entry): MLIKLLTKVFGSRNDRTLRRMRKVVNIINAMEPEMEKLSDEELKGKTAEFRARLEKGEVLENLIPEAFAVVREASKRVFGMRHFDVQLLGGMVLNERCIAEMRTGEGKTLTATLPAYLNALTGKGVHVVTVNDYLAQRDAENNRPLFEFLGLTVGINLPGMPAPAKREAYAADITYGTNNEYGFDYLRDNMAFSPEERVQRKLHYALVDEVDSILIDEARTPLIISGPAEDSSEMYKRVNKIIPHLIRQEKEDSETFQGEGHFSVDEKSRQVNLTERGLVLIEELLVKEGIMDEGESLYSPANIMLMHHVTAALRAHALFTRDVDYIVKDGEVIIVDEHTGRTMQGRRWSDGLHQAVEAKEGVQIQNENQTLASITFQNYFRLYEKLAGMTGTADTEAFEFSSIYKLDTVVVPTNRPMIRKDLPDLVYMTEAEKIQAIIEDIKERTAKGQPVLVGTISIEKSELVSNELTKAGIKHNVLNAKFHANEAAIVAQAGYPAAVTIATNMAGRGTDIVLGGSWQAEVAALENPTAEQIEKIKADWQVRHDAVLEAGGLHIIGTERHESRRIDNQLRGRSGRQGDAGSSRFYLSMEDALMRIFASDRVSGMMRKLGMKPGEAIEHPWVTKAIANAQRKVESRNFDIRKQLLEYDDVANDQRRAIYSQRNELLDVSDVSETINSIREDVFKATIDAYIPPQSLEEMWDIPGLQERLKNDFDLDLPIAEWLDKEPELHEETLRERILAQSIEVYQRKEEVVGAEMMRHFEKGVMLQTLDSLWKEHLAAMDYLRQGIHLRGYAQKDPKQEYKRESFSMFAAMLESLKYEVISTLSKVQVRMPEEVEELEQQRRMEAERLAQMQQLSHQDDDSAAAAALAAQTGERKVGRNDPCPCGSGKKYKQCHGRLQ
# [2] = target: T1, Ubiquitin-activating enzyme e1, putative (Leishmania donovani (strain BPK282A1)) (UniProt E9BSI1); assay: Leishmania donovani Ubiquitin Activating Enzyme (LdE1); assay type: functional; settings: 30 µM
# T1 sequence (whole entry): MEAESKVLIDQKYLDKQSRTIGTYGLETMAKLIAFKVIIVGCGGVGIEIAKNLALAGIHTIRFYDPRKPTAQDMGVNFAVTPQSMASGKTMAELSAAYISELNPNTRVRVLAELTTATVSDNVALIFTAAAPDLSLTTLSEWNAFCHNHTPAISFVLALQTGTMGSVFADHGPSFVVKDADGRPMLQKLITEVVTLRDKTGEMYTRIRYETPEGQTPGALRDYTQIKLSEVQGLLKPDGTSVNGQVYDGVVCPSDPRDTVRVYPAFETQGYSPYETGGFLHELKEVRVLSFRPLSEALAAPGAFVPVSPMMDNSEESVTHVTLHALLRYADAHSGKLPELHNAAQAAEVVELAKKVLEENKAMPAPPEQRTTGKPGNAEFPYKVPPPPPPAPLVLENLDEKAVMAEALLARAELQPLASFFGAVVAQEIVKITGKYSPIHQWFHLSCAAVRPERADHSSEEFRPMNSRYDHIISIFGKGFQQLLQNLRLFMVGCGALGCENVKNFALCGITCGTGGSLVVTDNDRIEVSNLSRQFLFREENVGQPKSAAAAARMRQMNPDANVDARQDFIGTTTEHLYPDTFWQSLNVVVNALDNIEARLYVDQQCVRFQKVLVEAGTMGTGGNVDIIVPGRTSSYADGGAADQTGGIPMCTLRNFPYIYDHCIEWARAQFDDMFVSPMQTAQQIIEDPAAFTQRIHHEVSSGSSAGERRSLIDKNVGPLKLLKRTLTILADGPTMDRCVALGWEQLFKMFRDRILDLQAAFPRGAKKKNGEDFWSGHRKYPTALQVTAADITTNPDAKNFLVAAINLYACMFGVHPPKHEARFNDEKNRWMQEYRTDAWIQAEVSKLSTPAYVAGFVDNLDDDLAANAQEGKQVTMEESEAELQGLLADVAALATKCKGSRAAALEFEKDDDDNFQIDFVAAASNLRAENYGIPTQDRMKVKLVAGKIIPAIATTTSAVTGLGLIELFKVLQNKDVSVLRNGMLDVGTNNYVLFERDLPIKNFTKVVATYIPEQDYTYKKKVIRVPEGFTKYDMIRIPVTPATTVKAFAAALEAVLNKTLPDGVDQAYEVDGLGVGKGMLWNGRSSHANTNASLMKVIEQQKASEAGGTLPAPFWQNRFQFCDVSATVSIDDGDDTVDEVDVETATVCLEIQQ
# [3] = target: AMP-activated protein kinase, AMPK (Homo sapiens) (UniProt P54646+O43741+P54619+Q9UGJ0+Q9Y478+Q13131+Q9UGI9); assay: AMP-dependent Kinase enzyme assay. An in vitro enzyme assay that detects ADP turnover that is directly proportional to AMPK activity. This uses naive AMPK that is activated during the assay with MK-8722; assay type: functional; settings: 30 µM
# [4] = target: Sialic acid-binding Ig-like lectin 9 (Homo sapiens) (UniProt Q9Y336); assay: Hs-Siglec9 ALPHAscreen SOP 20170721; settings: 10 µM
# Sequence of Sialic acid-binding Ig-like lectin 9 (Homo sapiens) (Q9Y336 whole entry): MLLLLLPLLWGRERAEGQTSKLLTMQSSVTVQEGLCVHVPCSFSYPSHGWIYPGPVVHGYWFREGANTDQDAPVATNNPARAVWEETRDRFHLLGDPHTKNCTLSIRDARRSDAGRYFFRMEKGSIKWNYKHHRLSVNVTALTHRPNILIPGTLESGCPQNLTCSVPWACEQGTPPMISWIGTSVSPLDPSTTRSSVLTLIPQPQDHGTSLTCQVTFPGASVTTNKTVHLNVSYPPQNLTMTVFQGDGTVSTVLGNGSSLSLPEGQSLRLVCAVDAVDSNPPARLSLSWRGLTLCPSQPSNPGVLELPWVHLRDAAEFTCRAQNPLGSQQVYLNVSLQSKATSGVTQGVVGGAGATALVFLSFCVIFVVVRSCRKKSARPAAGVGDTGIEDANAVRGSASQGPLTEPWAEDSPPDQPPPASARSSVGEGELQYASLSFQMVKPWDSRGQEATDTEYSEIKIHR
# Trypanosoma cruzi = assay: Trypanosoma cruzi phosphomannomutase and mannose-1-phosphate guanylyltransferase assay; assay type: functional; settings: 10 µM
# [5] = target: T2, Arginase-2, mitochondrial (Homo sapiens) (UniProt P78540); assay: in vitro enzyme assay to detect the production of urea directly proportional to the activity of Arginase II; assay type: functional; settings: 33.3 µM; note: in the data most compounds retested in dose-response had high values
# T2 sequence (whole entry): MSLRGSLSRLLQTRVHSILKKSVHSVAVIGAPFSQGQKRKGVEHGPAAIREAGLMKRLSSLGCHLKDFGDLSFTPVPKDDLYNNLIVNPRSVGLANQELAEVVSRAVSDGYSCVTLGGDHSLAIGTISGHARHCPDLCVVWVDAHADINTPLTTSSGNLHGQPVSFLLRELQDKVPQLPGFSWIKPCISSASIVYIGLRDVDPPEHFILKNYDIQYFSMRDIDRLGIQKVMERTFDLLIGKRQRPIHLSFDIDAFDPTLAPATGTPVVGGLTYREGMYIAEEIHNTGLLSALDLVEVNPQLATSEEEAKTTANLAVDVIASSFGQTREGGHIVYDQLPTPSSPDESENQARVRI
# [6] = target: T3, Proteasome subunit beta (Trypanosoma cruzi) (UniProt O96673); assay: Trypanosoma cruzi proteasome chymotrypsin-like activity (TcProtChymo) assay.; note: in the data most compounds retested in dose-response had high values; assay type: functional; settings: 9.37 µM
# T3 sequence (whole entry): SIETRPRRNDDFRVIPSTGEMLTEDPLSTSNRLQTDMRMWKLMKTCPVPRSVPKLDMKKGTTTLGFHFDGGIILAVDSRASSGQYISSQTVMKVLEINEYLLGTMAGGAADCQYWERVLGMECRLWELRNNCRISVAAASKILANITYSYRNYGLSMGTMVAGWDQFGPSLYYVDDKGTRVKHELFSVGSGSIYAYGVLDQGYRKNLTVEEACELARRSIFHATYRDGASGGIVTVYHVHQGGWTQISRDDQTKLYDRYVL
# Homo sapiens = organism: Homo sapiens; assay: To identify inhibition of the IFN signalling (Jak-Stat) pathway via expression of an eGFP reporter gene under the control of an IFN-stimulated response element (ISRE) containing MxA promoter.; assay type: functional; settings: 30 µM
# [7] = target: T4, Tyrosyl-tRNA synthetase, putative (Trypanosoma cruzi (strain CL Brener)) (UniProt Q4DSP6); assay: Trypanosoma cruzi tyrosyl tRNA synthetase (TcYRS) _High Tyrosine SOP; assay type: functional; settings: 30 µM; note: in the data most compounds retested in dose-response had high values
# T4 sequence (whole entry): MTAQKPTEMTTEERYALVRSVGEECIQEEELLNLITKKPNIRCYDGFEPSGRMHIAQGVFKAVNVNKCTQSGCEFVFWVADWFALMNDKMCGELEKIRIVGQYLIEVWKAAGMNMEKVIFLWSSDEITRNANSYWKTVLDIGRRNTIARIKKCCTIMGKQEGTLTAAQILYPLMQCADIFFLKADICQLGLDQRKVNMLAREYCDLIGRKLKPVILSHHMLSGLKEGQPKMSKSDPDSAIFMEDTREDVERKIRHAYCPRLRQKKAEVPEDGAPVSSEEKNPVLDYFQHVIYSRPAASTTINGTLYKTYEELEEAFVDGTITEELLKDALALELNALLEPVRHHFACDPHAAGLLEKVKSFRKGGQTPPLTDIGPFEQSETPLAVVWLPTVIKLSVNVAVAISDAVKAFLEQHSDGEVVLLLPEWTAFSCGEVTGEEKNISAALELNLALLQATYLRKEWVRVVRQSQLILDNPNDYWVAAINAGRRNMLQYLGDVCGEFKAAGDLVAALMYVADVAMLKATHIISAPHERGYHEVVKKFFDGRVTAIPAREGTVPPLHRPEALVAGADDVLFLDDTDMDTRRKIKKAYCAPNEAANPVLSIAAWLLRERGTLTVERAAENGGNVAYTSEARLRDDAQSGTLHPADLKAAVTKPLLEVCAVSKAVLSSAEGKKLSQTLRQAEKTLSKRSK
# [8] = target: T4, Tyrosyl-tRNA synthetase, putative (Trypanosoma cruzi (strain CL Brener)); assay: Trypanosoma cruzi tyrosyl tRNA synthetase (TcYRS) SOP; assay type: functional; settings: 30 µM
# [9] = target: Chromo domain-containing protein 1 (Saccharomyces cerevisiae (strain ATCC 204508 / S288c) (Baker's yeast)) (UniProt P32657); assay: ScCHD-1 Enzyme Inhibition Assay; assay type: functional; settings: 30 µM; note: in the data most compounds retested in dose-response had high values
# Sequence of Chromo domain-containing protein 1 (Saccharomyces cerevisiae (strain ATCC 204508 / S288c) (Baker's yeast)) (P32657 whole entry, the tested form may be a part): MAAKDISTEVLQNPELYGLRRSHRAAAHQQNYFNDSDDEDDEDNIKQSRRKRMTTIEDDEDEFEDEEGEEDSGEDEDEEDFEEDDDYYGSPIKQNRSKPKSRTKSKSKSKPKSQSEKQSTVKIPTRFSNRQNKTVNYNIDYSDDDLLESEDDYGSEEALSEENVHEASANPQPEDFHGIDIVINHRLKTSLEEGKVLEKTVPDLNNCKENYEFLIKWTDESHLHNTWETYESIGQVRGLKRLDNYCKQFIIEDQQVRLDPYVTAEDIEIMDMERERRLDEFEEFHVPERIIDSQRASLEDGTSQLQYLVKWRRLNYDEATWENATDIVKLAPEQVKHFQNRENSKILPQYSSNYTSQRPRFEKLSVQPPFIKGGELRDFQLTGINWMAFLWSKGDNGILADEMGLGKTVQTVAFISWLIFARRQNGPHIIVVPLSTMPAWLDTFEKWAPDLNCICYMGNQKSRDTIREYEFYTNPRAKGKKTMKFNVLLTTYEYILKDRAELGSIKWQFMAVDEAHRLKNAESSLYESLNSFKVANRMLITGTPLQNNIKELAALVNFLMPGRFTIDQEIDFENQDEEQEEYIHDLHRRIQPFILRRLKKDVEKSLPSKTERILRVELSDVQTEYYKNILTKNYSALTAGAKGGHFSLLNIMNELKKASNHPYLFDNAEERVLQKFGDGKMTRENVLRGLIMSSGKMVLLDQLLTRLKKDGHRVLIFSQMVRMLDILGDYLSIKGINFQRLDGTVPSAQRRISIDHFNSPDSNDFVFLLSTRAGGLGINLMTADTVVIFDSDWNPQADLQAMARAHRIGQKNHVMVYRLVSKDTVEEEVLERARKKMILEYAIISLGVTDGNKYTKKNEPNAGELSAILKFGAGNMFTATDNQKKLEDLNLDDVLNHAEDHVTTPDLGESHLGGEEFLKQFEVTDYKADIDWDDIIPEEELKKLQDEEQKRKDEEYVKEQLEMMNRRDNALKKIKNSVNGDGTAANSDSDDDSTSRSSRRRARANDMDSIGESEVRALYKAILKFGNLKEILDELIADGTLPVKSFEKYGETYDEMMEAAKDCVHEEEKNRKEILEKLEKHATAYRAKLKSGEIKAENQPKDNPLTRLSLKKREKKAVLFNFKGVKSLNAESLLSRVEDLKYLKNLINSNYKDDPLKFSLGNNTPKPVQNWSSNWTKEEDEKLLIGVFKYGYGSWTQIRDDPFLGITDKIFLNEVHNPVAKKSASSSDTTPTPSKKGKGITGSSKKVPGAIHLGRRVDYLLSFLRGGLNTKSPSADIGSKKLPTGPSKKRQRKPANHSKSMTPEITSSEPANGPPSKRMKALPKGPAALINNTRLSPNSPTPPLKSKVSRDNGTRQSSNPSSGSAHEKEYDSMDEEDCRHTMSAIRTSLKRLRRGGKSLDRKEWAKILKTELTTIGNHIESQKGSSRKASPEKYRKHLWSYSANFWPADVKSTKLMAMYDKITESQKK
SMILES,Percent Effect [1],Percent Effect [2],Percent Effect [3],Percent Effect [4],Percent Effect (Trypanosoma cruzi),Percent Effect [5],Percent Effect [6],Percent Effect (Homo sapiens),Percent Effect [7],Percent Effect [8],Percent Effect [9]
Cc1ccc(C(NC(=O)CC2CCN(C(C)C)CC2)C(=O)O)cc1 (stereo not drawn),-4.94%,2.7%,-0.654%,-0.948%,1.74%,0.476%,1.55%,0.454%,2.65%,9.76%,0.336%
c1ccc(-c2nnn3c2COC(CNCC2CCOCC2)C3)cc1 (stereo not drawn),-4.05%,8%,10.9%,4.62%,-0.984%,-1.63%,0.0881%,12.3%,7.45%,19.2%,-2.25%
c1ccc2sc(CN3CCOC(Cn4cncn4)C3)nc2c1 (stereo not drawn),-1.57%,-8.11%,-9.39%,-1.81%,-6.51%,0.401%,-4.68%,42.5%,1.48%,-6.17%,4.42%
CC(=O)Nc1ncc(S(=O)(=O)Nc2ccc(F)cc2)s1,-4.49%,17.3%,-9.36%,-7.58%,2.36%,-0.88%,12.2%,20.4%,3.17%,10.3%,-10.6%
Cc1occc1C(=O)N1CCc2c(COCC3CC3)cncc2C1,-1.99%,18.9%,-0.121%,-6.57%,3.03%,7.96%,26.8%,13.8%,10.8%,20.5%,-0.136%
CCc1cc(NCC(O)CN2CCCCC2)n2ncnc2n1 (stereo not drawn),-4.14%,7.89%,2.69%,4.78%,1.27%,-2.37%,15.2%,3.03%,4.25%,13%,-4.78%
COc1ccc(S(=O)(=O)N2CCC(S(C)(=O)=O)CC2)cc1C,-3.14%,7.79%,3.88%,0.29%,4.04%,1.94%,4.7%,-5.43%,3.17%,11.5%,-6.76%
O=C(COCc1nc(-c2ccncc2)no1)N1CCCC1,-2.71%,10.4%,5.42%,6.86%,4.42%,-110%,7.32%,-13.8%,5.38%,13.6%,-4.16%
